Assay outcomes as filed in PubChem.
In the library only some 4.3% were active in any assay of this set; here they are far more common.
esBAF inh: inhibitors of esBAF chromatin remodeling in mouse ES cells | Bmi1-luciferase knock-in reporter, 24 h; 100% = twice the neutral-well signal | reporter increase, % at 12.5 µM | 350,000 compounds, 2% hits; in the data active = activation above about 40%; inconclusive = no clear call, values can overlap the other calls;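 note: 0% = median of the plate's neutral control wells and 100% = double that signal; a rise in the Bmi1 reporter signal indicates esBAF inhibition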
MITF act: MITF TRPM1 promoter activation in melanoma cells | SK-MEL-5 TRPM1-promoter luciferase, 24 h; % of positive control, neutral wells = 0 | activation, % at 12.5 µM | 300,000 compounds, 0.75% hits | AID 588334;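 active = mean activation of at least 80% with every replicate also reaching 80%; inconclusive = mean reaches 80% but some replicate falls short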;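 note: 0% = neutral control wells and 100% = parthenolide positive control wells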
FGF22 binding: FGF22 (human) thermal shift binding. Q9HCT0. recombinant FGF22 thermal shift, SYPRO orange fluorescence; percent of sucrose octasulfate shift, DMSO zero. activity (Tm shift, normalised), % at 9.99 µM. 340,000 compounds, 1.5% hits. AID 651658;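 active = mean Tm shift, scaled 0 neutral to 100 positive control, at about 1.3% or above, every replicate too, limit read from the data; inconclusive = no clear call, values can overlap the other calls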
Target sequence (Q9HCT0 whole entry, looked up): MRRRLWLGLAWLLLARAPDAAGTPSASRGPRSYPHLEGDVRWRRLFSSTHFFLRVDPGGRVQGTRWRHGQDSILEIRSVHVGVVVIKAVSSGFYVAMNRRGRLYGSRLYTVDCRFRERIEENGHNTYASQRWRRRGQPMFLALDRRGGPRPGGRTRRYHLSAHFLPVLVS
Wnt bcat act: Wnt/beta-catenin pathway activation; AID 743398; Wnt/beta-catenin reporter cell assay, activator, plate reader; 300,000 compounds, 1.2% hits; activation, % at 9.35 µM; in the data active = activation above about 30%, passing the limit was not always enough; inconclusive = no clear call, values can overlap the other calls;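 note: 0% = neutral control wells and 100% = positive control wells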
SMARCA2 act: activators of SMARCA2 function | 370,000 compounds, 1% hits | MG213 cells, MMTV-luciferase reporter, dexamethasone, overnight | activation, % at 9.1 µM | AID 652017; in the data active = activation above about 7.8%;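 note: 0% = vehicle wells and 100% = reference activator wells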
AF4-AF9 inh: MLL-AF4/AF9 protein interaction inhibition. AlphaScreen, biotin-AF4 peptide binding to FLAG-AF9. inhibition, % at 10 µM. 350,000 compounds, 0.47% hits;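 active = every replicate reaching a set inhibition limit, whatever the replicate mean, cut at about 25% in these data; inconclusive = mean inhibition reaches that limit but some replicates miss it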;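 note: 0% = plate neutral control median and 100% = total signal loss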
* hit, by the source's call; ? = inconclusive; · = no result given.

SMILES	esBAF inh	MITF act	FGF22 binding	Wnt bcat act	SMARCA2 act	AF4-AF9 inh
COC(=O)[C@H]1[C@H](CO)[C@H]2Cn3c(ccc(C4=CCCC4)c3=O)[C@@H]1N2CC1CCCCC1	4	·	0	·	·	1
COc1c(C)cc(C(=O)C2CCCN(C3CCOCC3)C2)cc1C (stereo not drawn)	-7	-3	43*	-3	0	0
CC(C)CC#Cc1ccc([C@@H]2[C@H](CO)N3CCCCN(C(=O)Cc4ccccn4)C[C@@H]23)cc1	-8	·	-1	·	·	6
C/C=C/c1ccc(C2[C@@H]3CN(Cc4cccnc4)C[C@H]2N3)cc1 (stereo partly drawn)	·	·	·	·	·	14
COc1cccc(C(=O)C2CCCN(Cc3cccc(C)n3)C2)c1 (stereo not drawn)	·	-4	44*	-15	0	0
Cc1cc(C(=O)Nc2ccccc2)nn1C(C)(C)C	·	·	0	37*	-2	-1
O=C1C(Cl)=CC(=Nc2ccc(O)cc2)C=C1Cl	4	-16	0	-3	-1	36*
Cc1cc(C(=O)Nc2ccc3c(c2)OCCO3)nn1C(C)(C)C	34	·	0	56*	1	-2
O=[As](O)(O)c1ccc(N=Nc2ccc(O)cc2)cc1	-1	5	0	-2	-3	1
COc1c(C)cc(C(=O)C2CCCN(Cc3cccc(O)c3)C2)cc1C (stereo not drawn)	-8	·	0	0	-3	2
Cc1cccc(C(O)(C(=O)NNC(=O)CN2CCN(C)CC2)c2cccc(C)c2)c1	3	-3	0	0	-4	1
O=C(CNC(=O)OCc1ccccc1)NC(Cc1ccccc1)P(=O)(Oc1ccccc1)Oc1ccccc1 (stereo not drawn)	·	·	·	·	-2	·
Cc1ccc(C(O)(C(=O)NNC(=O)CN2CCN(C)CC2)c2ccc(C)cc2)cc1	·	-3	44*	-2	1	0
CCN(CC)Cc1c[nH]c2ccccc12	10	-10	·	·	0	·
OC(c1ccccc1)(c1ccccc1)C1CN2CCC1CC2 (stereo not drawn)	·	-5	44*	-3	4	-1
CCN(CC)c1ccc(/C=C2\C(=O)NC(=S)N(C)C2=O)o1	6	·	0	37*	6	-2
Cn1cc(C(=O)NP(=O)(N2CCOCC2)N2CCOCC2)c2ccccc21	·	8	44*	19	-1	-2
CC=Cc1ccc2n(c1=O)C[C@@H]1[C@@H](CO)[C@H](C(=O)OC)[C@H]2N1C(=O)CC1CC1 (mixture of isomers)	-7	·	0	·	·	3
Cc1c(NC(NC(=O)CF)C(Cl)(Cl)Cl)c(=O)n(-c2ccccc2)n1C (stereo not drawn)	4	7	43*	-1	-4	0
O=C(NN=Cc1ccc(N(CCCl)CCCl)cc1)c1cc(=O)[nH]c(=O)[nH]1	-6	8	44*	-2	-3	0
CCCN1[C@@H]2Cn3c(ccc(-c4cccc(OC)c4)c3=O)[C@H]1[C@@H](C(=O)OC)[C@@H]2CO	·	·	·	·	·	-18
O=C(O)c1cc2ccccc2n1C1CCN(Cc2ccccc2)CC1	·	·	·	·	-1	·
Cc1nc2c(-c3ccccc3)c(C)nn2c(C)c1CCC(=O)N1CCC2(CC1)OCCO2	-3	·	·	-3	-3	·
O=C(Cc1cccnc1)N1CCCCN2[C@@H](CO)[C@H](c3ccc(C#CC4CC4)cc3)[C@@H]2C1	·	·	-1	·	·	1
O=C(NN=Cc1ccc(N(CCCl)CCCl)cc1)C(=O)c1c[nH]c2ccccc12	6	-9	0	3	-5	0
SMILES	esBAF inh	MITF act	FGF22 binding	Wnt bcat act	SMARCA2 act	AF4-AF9 inh
COc1ccc(C(=O)C2CCCN(Cc3ccccn3)C2)c(OC)c1 (stereo not drawn)	·	-6	43*	-6	-1	0
COc1c(C)cc(C(=O)C2CCCN(Cc3cccc(C)n3)C2)cc1C (stereo not drawn)	·	-14	44*	-8	-3	0
CCN1CCN(c2ccc(N)c(C)c2)CC1	-1	-1	0	-1	-2	37*
N#Cc1cc2c(nc1SCC(=O)Nc1ccc(Cl)cc1)C1CCN2CC1	46*	6	0	10	2	5
N#Cc1cc2c(nc1SCC(=O)Nc1cc(Cl)ccc1Cl)C1CCN2CC1	58*	-5	·	22	1	·
COC(=O)[C@@H]1[C@@H](CO)[C@@H]2Cn3c(ccc(-c4ccccc4)c3=O)[C@H]1N2S(=O)(=O)c1ccccc1C	3	·	0	·	·	2
CN1CCN(c2ccc([N+](=O)[O-])c(N)c2)CC1	·	0	·	0	2	·
COc1ccc(-c2cc(=NCCC(=O)O)c3cc(C)ccc3o2)cc1	69*	112*	0	13	6	1
CCC(CC)NCc1c[nH]c2ccccc12	·	-1	43*	-8	-2	0
COC(=O)[C@H]1[C@H](CO)[C@H]2Cn3c(cccc3=O)[C@@H]1N2C(=O)C1CCCC1	-8	·	-1	·	·	-8
Cn1cccc1/C=C1\C(=O)NC(=O)N(Cc2ccccc2Cl)C1=O	·	-2	44*	?	2	0
Cn1cccc1/C=C1\C(=O)NC(=O)N(CCC2=CCCCC2)C1=O	·	-1	0	8	-2	-1
Cc1ccc(NC(=O)CN2C(=O)CN=C(c3ccccc3)c3cc(Cl)ccc32)cc1	9	-1	0	-6	-3	9
CN(C)c1ccc(NC(=O)CN2C(=O)CN=C(c3ccccc3)c3cc(Cl)ccc32)cc1	-3	16	-1	-3	3	27*
Cc1nc2c(c(C)nn2-c2ccccc2)c(C)c1CCC(=O)N1CCC2(CC1)OCCO2	55*	6	·	·	·	·
O=C(Cc1ccccc1)N1CC2(C1)[C@@H](c1ccccc1)[C@@H](CO)N2Cc1cccc(F)c1	·	·	0	·	·	4
COC(=O)C[C@@H]1CC[C@H]2NC[C@H](O)COC[C@@H]2O1	-5	·	0	·	·	-3
CC(=O)/C=C/c1ccccc1	4	-4	0	-1	0	0
Cc1ccccc1NC(=NCCCN1CC1)Nc1ccccc1C	·	-4	0	2	-1	78*
COc1ccc(C(=O)C2CCCN(Cc3cnc(C)s3)C2)c(OC)c1 (stereo not drawn)	-27	-4	0	-1	-4	-16
Cc1cccc(C(O)(C(=O)O)c2ccccc2)c1 (stereo not drawn)	·	-6	0	-3	2	-5
O=C(/C=C/C=C/c1ccccc1)CC1(O)C(=O)Nc2ccccc21 (stereo not drawn)	·	-7	43*	-3	-1	6
Cc1cccc(CN2CCCC(C(=O)c3cccc(OC(C)C)c3)C2)n1 (stereo not drawn)	·	-9	·	-1	-5	·
CC=Cc1ccc2n(c1=O)C[C@H]1[C@H](CO)[C@@H](C(=O)OC)[C@@H]2N1CC1CCCC1 (mixture of isomers)	·	·	·	·	·	-3
